# Measured values taken from article PMC7862700, “An all-to-all approach to the identification of sequence-specific readers for epigenetic DNA modifications on cytosine”.
# How the values were obtained:
# Assay in all cases: DAPPL (digital affinity profiling via proximity ligation, sequencing); 10 mM Tris-HCl pH 7.5, 50 mM NaCl, 1 mM DTT, 4% glycerol, room temperature, 30 min; GST-TFs on glutathione beads, 16-mer random dsDNA library, 0.1% formaldehyde crosslink after washing; high values mean tight binding
# ELK1 = biological target: T1, ELK1 (Homo sapiens, UniProt P19419 1-428); conditions: protein: recombinant; tags: N-terminal GST; dsDNA, one strand shown
# T1 sequence: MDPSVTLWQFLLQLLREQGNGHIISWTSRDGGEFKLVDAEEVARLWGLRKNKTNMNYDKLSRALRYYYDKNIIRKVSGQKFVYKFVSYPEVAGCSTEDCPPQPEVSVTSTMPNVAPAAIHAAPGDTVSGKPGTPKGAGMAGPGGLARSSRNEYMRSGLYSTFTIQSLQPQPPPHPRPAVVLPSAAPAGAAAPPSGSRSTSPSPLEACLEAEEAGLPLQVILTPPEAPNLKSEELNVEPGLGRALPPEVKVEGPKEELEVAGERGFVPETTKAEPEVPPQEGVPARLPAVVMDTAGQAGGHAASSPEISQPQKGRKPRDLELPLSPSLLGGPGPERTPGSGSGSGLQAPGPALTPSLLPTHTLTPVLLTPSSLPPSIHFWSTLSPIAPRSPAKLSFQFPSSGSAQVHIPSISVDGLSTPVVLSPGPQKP
# In short: (§1)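 Binding signal is each hexamer's read frequency for a factor divided by its frequency in the tag-only sample. The factors were GST-fused human transcription factors from yeast, captured on glutathione beads, DNA-barcoded and pooled with that sample. Pools were incubated with 200 nmole of a random double-stranded 16-mer DNA library in Tris/NaCl/DTT/glycerol buffer at room temperature for 30 min, then washed, crosslinked with 0.1% formaldehyde, proximity-ligated with BsaI/T4 ligase (1 h, 37 °C), PCR-amplified and sequenced on an Illumina NextSeq500.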
# GABPA = biological target: T2, GABPA (Homo sapiens, UniProt Q06546 1-454); conditions: protein: recombinant; tags: N-terminal GST; dsDNA, one strand shown
# T2 sequence: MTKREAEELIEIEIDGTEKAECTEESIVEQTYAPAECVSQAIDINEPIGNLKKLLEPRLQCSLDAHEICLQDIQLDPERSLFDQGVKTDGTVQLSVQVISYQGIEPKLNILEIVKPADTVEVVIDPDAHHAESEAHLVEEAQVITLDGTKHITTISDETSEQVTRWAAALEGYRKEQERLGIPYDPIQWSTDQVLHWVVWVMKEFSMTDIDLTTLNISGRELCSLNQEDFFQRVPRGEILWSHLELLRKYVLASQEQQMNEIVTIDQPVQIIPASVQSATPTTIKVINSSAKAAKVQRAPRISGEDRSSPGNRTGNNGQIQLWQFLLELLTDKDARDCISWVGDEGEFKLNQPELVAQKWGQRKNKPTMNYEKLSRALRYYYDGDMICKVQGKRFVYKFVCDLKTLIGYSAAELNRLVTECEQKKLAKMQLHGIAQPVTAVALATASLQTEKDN
# In short: as §1
# ELF1 = ELF1 (Homo sapiens, UniProt P32519 1-619); conditions: protein: recombinant; tags: N-terminal GST; dsDNA, one strand shown
# Sequence of ELF1 (P32519 whole entry): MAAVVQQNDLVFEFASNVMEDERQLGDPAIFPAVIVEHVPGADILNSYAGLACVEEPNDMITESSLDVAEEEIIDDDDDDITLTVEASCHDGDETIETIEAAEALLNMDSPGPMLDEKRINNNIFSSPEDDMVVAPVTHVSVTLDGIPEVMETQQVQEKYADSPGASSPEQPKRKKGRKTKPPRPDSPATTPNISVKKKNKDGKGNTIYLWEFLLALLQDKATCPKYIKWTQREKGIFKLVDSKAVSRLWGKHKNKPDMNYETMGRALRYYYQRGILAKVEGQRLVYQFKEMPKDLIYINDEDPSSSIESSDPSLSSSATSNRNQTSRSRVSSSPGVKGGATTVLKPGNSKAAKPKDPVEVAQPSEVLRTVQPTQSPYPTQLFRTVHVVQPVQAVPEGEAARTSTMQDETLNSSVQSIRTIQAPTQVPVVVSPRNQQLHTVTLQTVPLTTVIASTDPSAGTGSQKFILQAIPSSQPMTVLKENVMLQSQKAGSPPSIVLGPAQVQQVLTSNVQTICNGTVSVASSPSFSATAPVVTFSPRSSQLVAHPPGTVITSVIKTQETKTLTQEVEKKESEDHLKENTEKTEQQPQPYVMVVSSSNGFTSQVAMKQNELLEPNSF
# In short: as §1
# SPI1 = SPI1 (Homo sapiens, UniProt P17947 1-270); conditions: protein: recombinant; tags: N-terminal GST; dsDNA, one strand shown
# In short: as §1
# HSF1 = HSF1 (Homo sapiens, UniProt Q00613 1-529); conditions: protein: recombinant; tags: N-terminal GST; chain copies: 3; dsDNA, one strand shown
# Sequence of HSF1 (Q00613 whole entry): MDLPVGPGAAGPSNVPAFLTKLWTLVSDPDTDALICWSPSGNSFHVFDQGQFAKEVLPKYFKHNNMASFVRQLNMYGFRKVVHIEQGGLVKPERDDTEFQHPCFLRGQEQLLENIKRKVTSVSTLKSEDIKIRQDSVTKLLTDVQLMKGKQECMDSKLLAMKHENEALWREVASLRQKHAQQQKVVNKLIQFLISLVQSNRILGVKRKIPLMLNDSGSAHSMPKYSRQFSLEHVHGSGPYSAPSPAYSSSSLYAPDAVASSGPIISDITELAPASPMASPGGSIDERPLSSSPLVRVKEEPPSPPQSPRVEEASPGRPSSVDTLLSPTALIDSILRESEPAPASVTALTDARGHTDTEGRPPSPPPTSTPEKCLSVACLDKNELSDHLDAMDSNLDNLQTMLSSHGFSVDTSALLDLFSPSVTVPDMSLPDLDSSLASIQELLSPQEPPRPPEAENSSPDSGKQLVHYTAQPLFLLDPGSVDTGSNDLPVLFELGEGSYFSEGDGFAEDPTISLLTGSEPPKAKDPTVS
# In short: as §1
# ELF4 = ELF4 (Homo sapiens, UniProt Q99607 1-663); conditions: protein: recombinant; tags: N-terminal GST; dsDNA, one strand shown
# Sequence of ELF4 (Q99607 whole entry): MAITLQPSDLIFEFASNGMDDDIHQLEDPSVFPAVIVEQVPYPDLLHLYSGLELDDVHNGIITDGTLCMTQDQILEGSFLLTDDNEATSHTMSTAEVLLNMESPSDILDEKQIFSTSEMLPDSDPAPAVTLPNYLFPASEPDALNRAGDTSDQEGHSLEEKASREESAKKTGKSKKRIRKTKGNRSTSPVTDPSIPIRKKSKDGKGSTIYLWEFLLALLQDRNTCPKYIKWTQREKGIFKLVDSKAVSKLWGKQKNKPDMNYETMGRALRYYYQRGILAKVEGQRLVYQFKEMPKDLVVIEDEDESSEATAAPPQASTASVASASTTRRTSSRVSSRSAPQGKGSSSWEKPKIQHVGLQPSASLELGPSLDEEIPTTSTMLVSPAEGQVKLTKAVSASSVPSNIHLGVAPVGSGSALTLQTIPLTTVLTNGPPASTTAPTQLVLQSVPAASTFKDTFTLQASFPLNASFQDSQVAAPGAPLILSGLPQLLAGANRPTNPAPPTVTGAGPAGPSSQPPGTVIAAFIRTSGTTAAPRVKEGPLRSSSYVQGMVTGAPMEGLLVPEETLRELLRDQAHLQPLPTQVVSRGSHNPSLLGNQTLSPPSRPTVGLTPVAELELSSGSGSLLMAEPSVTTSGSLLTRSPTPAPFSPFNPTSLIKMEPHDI
# In short: as §1
# ELK4 = biological target: T3, ELK4 (Homo sapiens, UniProt P28324-2 1-405); conditions: protein: recombinant; tags: N-terminal GST; dsDNA, one strand shown
# T3 sequence: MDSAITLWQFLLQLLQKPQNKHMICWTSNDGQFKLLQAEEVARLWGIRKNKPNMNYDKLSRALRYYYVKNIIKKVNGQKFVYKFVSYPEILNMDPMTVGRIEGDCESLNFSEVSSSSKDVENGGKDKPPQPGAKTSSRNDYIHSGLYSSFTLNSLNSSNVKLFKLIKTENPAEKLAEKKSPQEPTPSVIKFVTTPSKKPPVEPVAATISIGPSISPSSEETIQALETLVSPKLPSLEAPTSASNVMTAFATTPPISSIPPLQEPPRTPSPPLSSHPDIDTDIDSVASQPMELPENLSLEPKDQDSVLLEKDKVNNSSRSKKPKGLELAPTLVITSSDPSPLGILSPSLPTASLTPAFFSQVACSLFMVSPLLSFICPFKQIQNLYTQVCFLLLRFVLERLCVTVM
# In short: as §1
# ETV2 = biological target: T4, ETV2 (Homo sapiens, UniProt O00321 1-342); conditions: protein: recombinant; tags: N-terminal GST; dsDNA, one strand shown
# T4 sequence: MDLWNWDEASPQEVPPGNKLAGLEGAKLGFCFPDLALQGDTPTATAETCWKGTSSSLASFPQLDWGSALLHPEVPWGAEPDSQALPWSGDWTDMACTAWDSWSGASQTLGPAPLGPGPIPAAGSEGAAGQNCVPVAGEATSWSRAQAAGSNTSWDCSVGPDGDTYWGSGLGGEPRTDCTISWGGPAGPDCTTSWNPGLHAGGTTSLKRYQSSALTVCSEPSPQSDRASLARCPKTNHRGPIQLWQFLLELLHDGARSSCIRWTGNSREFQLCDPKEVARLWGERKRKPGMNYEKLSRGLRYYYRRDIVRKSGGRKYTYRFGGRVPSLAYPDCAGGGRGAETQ
# In short: as §1
# ELF3 = biological target: T5, ELF3 (Homo sapiens, UniProt P78545 1-371); conditions: protein: recombinant; tags: N-terminal GST; dsDNA, one strand shown
# T5 sequence: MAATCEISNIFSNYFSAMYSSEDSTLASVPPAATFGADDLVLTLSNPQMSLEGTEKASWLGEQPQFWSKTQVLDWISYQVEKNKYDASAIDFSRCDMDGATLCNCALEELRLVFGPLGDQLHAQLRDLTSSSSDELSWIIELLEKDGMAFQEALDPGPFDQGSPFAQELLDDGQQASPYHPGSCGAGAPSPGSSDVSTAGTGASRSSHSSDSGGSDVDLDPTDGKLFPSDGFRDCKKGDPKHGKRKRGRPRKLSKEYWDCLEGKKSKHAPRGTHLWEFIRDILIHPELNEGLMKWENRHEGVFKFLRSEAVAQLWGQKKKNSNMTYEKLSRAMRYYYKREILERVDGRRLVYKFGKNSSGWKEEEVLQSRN
# In short: as §1
# CRX = CRX (Homo sapiens, UniProt O43186 1-299); conditions: protein: recombinant; tags: N-terminal GST; dsDNA, one strand shown
# Sequence of CRX (O43186 whole entry): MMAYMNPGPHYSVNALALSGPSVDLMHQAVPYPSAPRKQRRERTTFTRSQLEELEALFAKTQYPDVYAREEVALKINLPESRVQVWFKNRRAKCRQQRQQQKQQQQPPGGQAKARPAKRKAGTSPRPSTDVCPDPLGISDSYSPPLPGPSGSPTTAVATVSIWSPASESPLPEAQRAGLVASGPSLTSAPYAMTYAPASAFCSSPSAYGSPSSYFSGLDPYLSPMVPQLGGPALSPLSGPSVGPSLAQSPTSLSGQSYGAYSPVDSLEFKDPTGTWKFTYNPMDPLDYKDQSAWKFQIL
# In short: as §1
# ERF = biological target: T6, ERF (Homo sapiens, UniProt P50548 1-548); conditions: protein: recombinant; tags: N-terminal GST; dsDNA, one strand shown
# T6 sequence: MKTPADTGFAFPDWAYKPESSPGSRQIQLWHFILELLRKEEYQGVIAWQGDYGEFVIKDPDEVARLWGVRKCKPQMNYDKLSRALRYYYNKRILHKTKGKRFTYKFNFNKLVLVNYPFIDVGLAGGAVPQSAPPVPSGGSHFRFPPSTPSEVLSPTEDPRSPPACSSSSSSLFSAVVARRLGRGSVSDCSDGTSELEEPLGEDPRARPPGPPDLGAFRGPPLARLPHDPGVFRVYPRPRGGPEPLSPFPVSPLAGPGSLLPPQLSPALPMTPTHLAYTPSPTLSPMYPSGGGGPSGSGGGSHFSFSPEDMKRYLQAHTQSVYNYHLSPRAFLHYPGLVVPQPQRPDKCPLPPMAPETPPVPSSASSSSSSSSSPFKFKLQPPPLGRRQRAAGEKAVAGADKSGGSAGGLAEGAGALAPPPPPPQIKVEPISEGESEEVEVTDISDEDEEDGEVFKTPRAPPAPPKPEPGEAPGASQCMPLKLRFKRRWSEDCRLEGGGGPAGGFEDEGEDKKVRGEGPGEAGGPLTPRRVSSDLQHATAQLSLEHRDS
# In short: as §1
# ETV3L = biological target: T7, ETV3L (Homo sapiens, UniProt Q6ZN32 1-361); conditions: protein: recombinant; tags: N-terminal GST; dsDNA, one strand shown
# T7 sequence: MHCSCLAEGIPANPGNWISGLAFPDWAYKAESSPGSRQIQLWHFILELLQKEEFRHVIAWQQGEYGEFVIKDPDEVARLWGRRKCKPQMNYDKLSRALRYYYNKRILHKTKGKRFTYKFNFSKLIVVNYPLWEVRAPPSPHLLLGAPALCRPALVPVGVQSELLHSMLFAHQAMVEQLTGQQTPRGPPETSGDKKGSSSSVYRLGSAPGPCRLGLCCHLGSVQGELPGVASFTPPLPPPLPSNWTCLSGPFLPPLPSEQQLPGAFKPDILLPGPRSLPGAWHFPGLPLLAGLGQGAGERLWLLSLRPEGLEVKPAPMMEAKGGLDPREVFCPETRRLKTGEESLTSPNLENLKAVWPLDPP
# In short: as §1
# ETS2 = biological target: T8, ETS2 (Homo sapiens, UniProt P15036 1-469); conditions: protein: recombinant; tags: N-terminal GST; dsDNA, one strand shown
# T8 sequence: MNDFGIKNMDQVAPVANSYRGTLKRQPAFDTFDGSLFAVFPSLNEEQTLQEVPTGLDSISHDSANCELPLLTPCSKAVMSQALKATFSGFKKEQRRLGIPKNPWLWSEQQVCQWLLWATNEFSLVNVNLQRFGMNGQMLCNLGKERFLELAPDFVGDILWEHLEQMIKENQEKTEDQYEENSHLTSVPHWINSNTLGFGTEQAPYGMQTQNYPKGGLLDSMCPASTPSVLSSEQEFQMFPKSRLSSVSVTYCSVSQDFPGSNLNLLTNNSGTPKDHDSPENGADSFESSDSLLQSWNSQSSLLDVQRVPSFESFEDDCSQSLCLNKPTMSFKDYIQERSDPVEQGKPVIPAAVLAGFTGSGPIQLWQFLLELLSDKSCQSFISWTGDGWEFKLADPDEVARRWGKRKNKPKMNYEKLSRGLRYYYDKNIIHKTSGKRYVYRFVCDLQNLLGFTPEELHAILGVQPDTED
# In short: as §1
# SPDEF = biological target: T9, SPDEF (Homo sapiens, UniProt O95238 1-335); conditions: protein: recombinant; tags: N-terminal GST; dsDNA, one strand shown
# T9 sequence: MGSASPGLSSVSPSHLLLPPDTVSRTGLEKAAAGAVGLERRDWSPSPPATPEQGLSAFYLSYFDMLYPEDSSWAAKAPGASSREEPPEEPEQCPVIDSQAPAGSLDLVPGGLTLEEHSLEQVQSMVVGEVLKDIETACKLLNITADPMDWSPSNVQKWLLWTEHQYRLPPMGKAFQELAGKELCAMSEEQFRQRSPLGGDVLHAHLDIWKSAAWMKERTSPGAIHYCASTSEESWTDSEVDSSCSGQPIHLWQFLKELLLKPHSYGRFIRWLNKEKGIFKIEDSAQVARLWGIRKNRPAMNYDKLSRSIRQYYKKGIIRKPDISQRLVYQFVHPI
# In short: as §1
# ETV7 = biological target: T10, ETV7 (Homo sapiens, UniProt Q9Y603 1-341); conditions: protein: recombinant; tags: N-terminal GST; dsDNA, one strand shown
# T10 sequence: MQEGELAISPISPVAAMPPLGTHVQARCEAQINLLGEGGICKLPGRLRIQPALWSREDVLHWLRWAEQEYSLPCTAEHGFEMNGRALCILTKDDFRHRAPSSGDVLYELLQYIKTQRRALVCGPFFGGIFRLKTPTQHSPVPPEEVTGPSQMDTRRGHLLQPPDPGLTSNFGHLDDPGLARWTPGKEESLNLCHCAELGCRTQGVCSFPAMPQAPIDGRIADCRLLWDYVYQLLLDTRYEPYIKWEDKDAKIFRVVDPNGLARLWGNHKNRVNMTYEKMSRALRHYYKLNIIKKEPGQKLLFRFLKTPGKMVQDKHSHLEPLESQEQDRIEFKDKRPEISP
# In short: as §1
# ELF5 = biological target: T11, ELF5 (Homo sapiens, UniProt Q9UKW6-2 1-255); conditions: protein: recombinant; tags: N-terminal GST; dsDNA, one strand shown
# T11 sequence: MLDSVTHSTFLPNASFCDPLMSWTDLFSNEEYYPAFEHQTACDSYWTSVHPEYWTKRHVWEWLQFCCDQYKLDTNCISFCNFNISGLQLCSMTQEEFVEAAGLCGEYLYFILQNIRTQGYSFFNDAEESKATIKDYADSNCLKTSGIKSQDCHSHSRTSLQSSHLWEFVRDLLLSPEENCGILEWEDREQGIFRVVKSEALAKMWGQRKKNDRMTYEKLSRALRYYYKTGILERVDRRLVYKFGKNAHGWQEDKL
# In short: as §1
# ETV3 = biological target: T12, ETV3 (Homo sapiens, UniProt P41162-2 1-143); conditions: protein: recombinant; tags: N-terminal GST; dsDNA, one strand shown
# T12 sequence: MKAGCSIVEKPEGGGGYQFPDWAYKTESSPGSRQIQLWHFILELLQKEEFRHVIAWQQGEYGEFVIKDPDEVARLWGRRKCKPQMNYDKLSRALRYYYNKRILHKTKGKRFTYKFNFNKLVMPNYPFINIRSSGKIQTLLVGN
# In short: as §1
# ETV6 = ETV6 (Homo sapiens, UniProt P41212 1-452); conditions: protein: recombinant; tags: N-terminal GST; dsDNA, one strand shown
# Sequence of ETV6 (P41212 whole entry): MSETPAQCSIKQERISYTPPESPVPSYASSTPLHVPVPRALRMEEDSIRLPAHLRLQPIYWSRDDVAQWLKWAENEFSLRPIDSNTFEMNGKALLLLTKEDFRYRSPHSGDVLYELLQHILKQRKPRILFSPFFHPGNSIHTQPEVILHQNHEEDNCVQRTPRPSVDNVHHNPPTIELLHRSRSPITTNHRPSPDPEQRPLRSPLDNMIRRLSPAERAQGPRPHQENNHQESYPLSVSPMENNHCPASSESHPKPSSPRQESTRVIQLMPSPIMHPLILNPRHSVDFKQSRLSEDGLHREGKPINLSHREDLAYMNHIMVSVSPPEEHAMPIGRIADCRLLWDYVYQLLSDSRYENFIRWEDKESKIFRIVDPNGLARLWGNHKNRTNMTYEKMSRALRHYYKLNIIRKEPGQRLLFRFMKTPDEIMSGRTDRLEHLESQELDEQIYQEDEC
# In short: as §1
sequence,measurement,setting,value
AGAATA,binding signal,ELK1,"1.04 fold enrichment (6-mer frequency, TF over GST control)"
same,binding signal,GABPA,"1 fold enrichment (6-mer frequency, TF over GST control)"
same,binding signal,ELF1,"1.01 fold enrichment (6-mer frequency, TF over GST control)"
same,binding signal,SPI1,"1 fold enrichment (6-mer frequency, TF over GST control)"
same,binding signal,HSF1,"2.32 fold enrichment (6-mer frequency, TF over GST control)"
same,binding signal,ELF4,"1.06 fold enrichment (6-mer frequency, TF over GST control)"
same,binding signal,ELK4,"1.02 fold enrichment (6-mer frequency, TF over GST control)"
same,binding signal,ETV2,"1.07 fold enrichment (6-mer frequency, TF over GST control)"
same,binding signal,ELF3,"1.04 fold enrichment (6-mer frequency, TF over GST control)"
same,binding signal,CRX,"1.42 fold enrichment (6-mer frequency, TF over GST control)"
same,binding signal,ERF,"1.03 fold enrichment (6-mer frequency, TF over GST control)"
same,binding signal,ETV3L,"1.04 fold enrichment (6-mer frequency, TF over GST control)"
same,binding signal,ETS2,"1 fold enrichment (6-mer frequency, TF over GST control)"
same,binding signal,SPDEF,"1.04 fold enrichment (6-mer frequency, TF over GST control)"
same,binding signal,ETV7,"1.08 fold enrichment (6-mer frequency, TF over GST control)"
same,binding signal,ELF5,"1.04 fold enrichment (6-mer frequency, TF over GST control)"
same,binding signal,ETV3,"1.04 fold enrichment (6-mer frequency, TF over GST control)"
same,binding signal,ETV6,"1.07 fold enrichment (6-mer frequency, TF over GST control)"
